# Test results published in PubChem BioAssay (NCATS).
# Inconclusive results are not listed. Entries that show only a call come without a potency. A number with no mark means an inactive call. The source made the active and inactive calls. The call rests on the fitted dose curve; in most records, active means well fitted curve in the direction sought with a large enough effect; inconclusive means small, poorly fitted or top-dose-only effect, or another doubt; inactive means no such curve, though single readings can be large; an effect the other way counts as inactive or inconclusive.
# Tests used:
# [1] = test system: JEG-3; assay: Primary qHTS to identify gynecologic anti-cancer compounds using libraries of approved drugs and bioactive compounds (AID 1345084); conditions: Gynecologic cancer cell panel viability, ATPlite luminescence, 48 h; series mostly up to 57.5 µM; further: nearly all actives have a fitted effect of over 55% in size
# How it was run: (§1)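 Measured: luminescence after ATPlite addition (15 min, RT). Exposure: 48 h, 37 C, 5% CO2.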
# [2] = test system: OV90; assay: as above; conditions: Gynecologic cancer cell panel viability, ATPlite luminescence, 48 h; series mostly up to 57.5 µM
# How it was run: as §1
# [3] = test system: PA-1; assay: as above; conditions: Gynecologic cancer cell panel viability, ATPlite luminescence, 48 h; series mostly up to 57.5 µM
# How it was run: as §1
# [4] = test system: SKOV3; assay: as above; conditions: Gynecologic cancer cell panel viability, ATPlite luminescence, 48 h; series mostly up to 57.5 µM
# How it was run: as §1
# [5] = test system: Tov-21-G; assay: as above; conditions: Gynecologic cancer cell panel viability, ATPlite luminescence, 48 h; series mostly up to 57.5 µM
# How it was run: as §1
# [6] = test system: Tov112D; assay: as above; conditions: Gynecologic cancer cell panel viability, ATPlite luminescence, 48 h; series mostly up to 57.5 µM
# How it was run: as §1
# [7] = test system: Hek293T; assay: as above; conditions: Gynecologic cancer cell panel viability, ATPlite luminescence, 48 h, control line for the selectivity index; series mostly up to 57.5 µM
# How it was run: as §1
# [8] = qHTS assay to identify inhibitors of the type 1 interferon - major histocompatibility complex class I in skeletal muscle: Counter screen cell viability and HiBit confirmation (AID 1347412); conditions: iHSKM muscle cells + IFN-b, HiBiT or CellTiter-Glo, 24 h; for activity change, negative = inhibition: at 45.9 µM (top of the series); on all read-outs here: nearly all actives have a fitted effect of over 60% in size
# How it was run: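 Luminescence read-out: Nano-Glo HiBiT lytic signal from C-terminally HiBiT-tagged HLA-B in CRISPR-edited human myoblasts, plus CellTiter Glo ATP as viability counter screen. IFN-beta 4.0 ng/ml; 24 hrs treatment at 37 C, 5% CO2.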
# [9] = Drug repurposing screens with cells derived from glioblastoma tumor samples (AID 1345199); conditions: GBM patient neurospheres viability, ATP luminescence, 48 h; further: nearly all actives have a fitted effect of over 40% in size
# How it was run: (§2)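 Four patient lines of CD133+ GBM neurospheres were screened at several concentrations; hits were retested in those lines plus three slower-growing GBM lines, using 48-hour treatment and ATP-based viability.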
# [10] = test system: astro; assay: as above; conditions: viability, ATP luminescence, 48 h; series mostly up to 45.9 µM
# How it was run: as §2
# Potency means the concentration at half of the fitted maximal effect.
smiles,measurement,setting,value
Cc1nnc(C(C)C)n1C1CC2CCC(C1)N2CCC(NC(=O)C1CCC(F)(F)CC1)c1ccccc1 (centres undefined),Potency,[1],inactive
same,Potency,[2],inactive
same,Potency,[3],inactive
same,Potency,[4],inactive
same,Potency,[5],inactive
same,Potency,[6],inactive
COc1cc(C(C)=O)ccc1O[C@@H]1O[C@H](CO[C@@H]2O[C@@H](C)[C@H](O)[C@@H](O)[C@H]2O)[C@@H](O)[C@H](O)[C@H]1O,Potency,[7],inactive
same,Potency,[1],inactive
same,Potency,[2],inactive
same,Potency,[5],inactive
same,Potency,[6],inactive
Cc1cn2c(N)c(Cl)cc(C(=O)NCC3CCN(CC(C)C)CC3)c2n1,Potency,[7],inactive
same,Potency,[1],inactive
same,Potency,[3],inactive
same,Potency,[4],inactive
same,Potency,[5],inactive
same,Potency,[6],inactive
COC(=O)[C@@]1(O)C=CC[C@@H]2[C@@]3(C)C[C@@H](c4ccoc4)OC(=O)[C@H]3CC[C@]21C,Potency,[7],inactive
same,Potency,[1],inactive
same,Potency,[2],inactive
same,Potency,[4],inactive
same,Potency,[5],inactive
same,Potency,[6],inactive
CCn1c2ccccc2c2cc(CNC)ccc21,Potency,[7],inactive
same,Potency,[1],inactive
same,Potency,[3],inactive
same,Potency,[4],inactive
same,Potency,[5],inactive
same,Potency,[6],inactive
Cc1cc(N2CCCCC2)nc2ccccc12,Potency,[7],inactive
same,Potency,[2],inactive
same,Potency,[3],inactive
same,Potency,[5],inactive
same,Potency,[6],inactive
C[C@@H]1O[C@@H](OC[C@H]2O[C@@H](OCCc3ccccc3)[C@H](O)[C@@H](O)[C@@H]2O)[C@H](O)[C@H](O)[C@H]1O,Potency,[7],inactive
same,Potency,[1],inactive
same,Potency,[2],inactive
same,Potency,[4],inactive
same,Potency,[5],inactive
same,Potency,[6],inactive
CNC(=O)c1ccc(Nc2ncc(C(F)(F)F)c(NCc3nccnc3N(C)S(C)(=O)=O)n2)cc1,Potency,[7],8.91 µM (active)
same,Potency,[3],4.47 µM (active)
same,Potency,[6],22.4 µM (active)
same,Potency,[8]; HiBiT,3.52 µM (active)
same,"activity change, negative = inhibition",[8]; Viability,-7.39%
CCOc1cc2ncc(C#N)c(Nc3ccc(OCc4ccccn4)c(Cl)c3)c2cc1NC(=O)/C=C/CN(C)C,Potency,[7],inactive
same,Potency,[1],inactive
same,Potency,[2],inactive
same,Potency,[6],inactive
same,Potency,[8]; HiBiT,1.57 µM (active)
CC(CO[C@@H]1O[C@H](COC(=O)/C=C/c2ccc(O)c(O)c2)[C@@H](O)[C@H](O)[C@H]1O)C1(O)COC(=O)C1 (some centres undefined),Potency,[7],inactive
same,Potency,[2],inactive
same,Potency,[3],inactive
same,Potency,[4],inactive
same,Potency,[5],inactive
same,Potency,[6],inactive
CC(=O)c1cnc2ccc(-c3cc(Cl)c(O)c(Cl)c3)nc2c1NC1CCC(CN(C)C)CC1 (centres undefined),Potency,[7],0.562 µM (active)
same,Potency,[3],0.501 µM (active)
same,Potency,[4],0.891 µM (active)
same,Potency,[6],0.447 µM (active)
same,Potency,[8]; HiBiT,0.0991 µM (active)
same,"activity change, negative = inhibition",[8]; Viability,-15.7%
CN(NC(=O)CC(=O)NN(C)C(=S)c1ccccc1)C(=S)c1ccccc1,Potency,[7],inactive
same,Potency,[1],inactive
same,Potency,[5],1.12 µM (active)
same,Potency,[6],inactive
CC(C)=CCC[C@](C)(O[C@@H]1O[C@H](CO[C@@H]2OC[C@@H](O)[C@H](O)[C@H]2O)[C@@H](O)[C@H](O)[C@H]1O)[C@H]1CC[C@]2(C)[C@@H]1[C@H](O)C[C@@H]1[C@@]3(C)CC[C@H](O[C@@H]4O[C@H](CO)[C@@H](O)[C@H](O)[C@H]4O[C@@H]4O[C@H](CO)[C@@H](O)[C@H](O)[C@H]4O)C(C)(C)[C@@H]3CC[C@]12C,Potency,[7],inactive
same,Potency,[1],inactive
same,Potency,[2],inactive
same,Potency,[4],inactive
same,Potency,[5],inactive
same,Potency,[6],inactive
CC(C)C1(O[C@@H]2O[C@H](CO)[C@@H](O)[C@H](O)[C@H]2O)CC=C(CO)CC1 (some centres undefined),Potency,[7],inactive
same,Potency,[1],inactive
same,Potency,[2],inactive
same,Potency,[4],inactive
same,Potency,[5],inactive
same,Potency,[6],inactive
C#C[C@]1(O)CC[C@H]2[C@@H]3CCC4=C/C(=N/O)CC[C@@H]4[C@H]3CC[C@@]21CC,Potency,[7],inactive
same,Potency,[1],inactive
same,Potency,[2],inactive
same,Potency,[4],inactive
same,Potency,[6],inactive
same,"activity, negative = cell killing","[9]; at 45.9 µM (top of the series), tumour line B",-7.76%
same,"activity, negative = cell killing","[9]; at 46.1 µM (top of the series), tumour line C",-27.9%
same,Potency,[9]; tumour line A,12.6 µM (active)
same,Potency,[10],20 µM (active)
Cc1nc2c(-c3cnc(N)nc3)nc(N3CCOCC3)nc2n1C(C)C,Potency,[7],0.708 µM (active)
same,Potency,[2],1.12 µM (active)
same,Potency,[3],2 µM (active)
same,Potency,[4],0.562 µM (active)
same,Potency,[5],0.631 µM (active)
O=C(O)C[C@H](O)C[C@H](O)/C=C/c1c(C2CC2)nc2ccccc2c1-c1ccc(F)cc1,Potency,[1],inactive
same,Potency,[3],10 µM (active)
same,Potency,[6],11.2 µM (active)
COC(=O)[C@H](OC(C)=O)[C@H]1C(C)(C)C(=O)[C@H]2CC3=C4CC(=O)O[C@@H](c5ccoc5)[C@]4(C)CCC3[C@@]1(C)C2=O (some centres undefined),Potency,[7],inactive
same,Potency,[1],inactive
same,Potency,[2],inactive
same,Potency,[4],inactive
same,Potency,[5],inactive
same,Potency,[6],inactive
NCc1ccc(OCCCc2sc(-c3ccc4c(c3)/C(=N/Nc3nc5ccccc5s3)CCC4)nc2C(=O)O)cc1,Potency,[7],inactive
same,Potency,[1],inactive
same,Potency,[3],inactive
same,Potency,[5],inactive
same,Potency,[6],inactive
CON(C)C(=O)N1N=C(c2cc(F)ccc2F)S[C@@]1(CCCN)c1ccccc1,Potency,[2],inactive
same,Potency,[4],inactive
CN(C)C/C=C/C(=O)Nc1ccc(C(=O)Nc2cccc(Nc3ncc(Cl)c(-c4c[nH]c5ccccc45)n3)c2)cc1,Potency,[7],1.26 µM (active)
same,Potency,[1],3.55 µM (active)
same,Potency,[3],0.891 µM (active)
same,Potency,[6],0.631 µM (active)
same,Potency,[8]; HiBiT,0.442 µM (active)
same,"activity change, negative = inhibition",[8]; Viability,-19.3%
COc1ccc2c(c1)OC[C@]1(O)c3cc4c(cc3O[C@H]21)OCO4,Potency,[7],inactive
same,Potency,[1],inactive
same,Potency,[2],inactive
same,Potency,[4],inactive
same,Potency,[5],inactive
same,Potency,[6],inactive
CCc1nc(C(N)=O)c(Nc2ccc(N3CCC(N4CCN(C)CC4)CC3)c(OC)c2)nc1NC1CCOCC1,Potency,[1],inactive
same,Potency,[2],inactive
same,Potency,[3],2.24 µM (active)
same,Potency,[4],1.12 µM (active)
O=C(Nc1cccnn1)N1CCC(=Cc2cccc(Oc3ccc(C(F)(F)F)cn3)c2)CC1,Potency,[1],inactive
same,Potency,[5],inactive
same,Potency,[6],inactive
COc1cc2c(Nc3ccc(Cl)c(Cl)c3F)ncnc2cc1OCC1C[C@@H]2CN(C)C[C@@H]2C1 (some centres undefined),Potency,[2],20 µM (active)
same,Potency,[4],14.1 µM (active)
same,Potency,[6],17.8 µM (active)
same,Potency,[8]; HiBiT,19.8 µM (active)
same,Potency,[8]; Viability,17.6 µM (active)
CC(C)Nc1cc(-c2c[nH]c(C(=O)N[C@H](CO)c3cccc(Cl)c3)c2)c(Cl)cn1,Potency,[7],inactive
same,Potency,[1],inactive
same,Potency,[4],inactive
same,Potency,[6],inactive
Nc1ccn([C@@H]2C(F)=C(CO)[C@@H](O)[C@H]2O)c(=O)n1,Potency,[1],inactive
same,Potency,[2],inactive
same,Potency,[3],2.24 µM (active)
CC(=O)N1c2ccccc2C2(O)CC3C(=O)NC(CC(C)C)C(=O)N3C12 (centres undefined),Potency,[1],inactive
same,Potency,[2],inactive
same,Potency,[3],inactive
same,Potency,[4],inactive
same,Potency,[5],inactive
same,Potency,[6],inactive
CCCCNC(=O)[C@@H]1Cc2ccccc2N1C(=O)[C@@H](N)CC,Potency,[1],inactive
same,Potency,[2],inactive
same,Potency,[3],inactive
same,Potency,[4],inactive
same,Potency,[5],inactive
same,Potency,[6],inactive
COc1cc(N2CCC(O)CC2)ccc1Nc1cc(Nc2ccccc2S(=O)(=O)C(C)C)c2cc[nH]c2n1,Potency,[7],inactive
same,Potency,[1],inactive
same,Potency,[2],inactive
same,Potency,[4],inactive
same,Potency,[5],inactive
same,Potency,[6],inactive
Cc1ccc(Sc2cncc3sc(C(N)=O)cc23)cc1,Potency,[7],inactive
same,Potency,[2],inactive
same,Potency,[3],inactive
same,Potency,[4],inactive
same,Potency,[6],inactive
CC1(C)C[C@H]2C3=CCC4[C@@]5(C)CC[C@H](O[C@H]6O[C@H](C(=O)O)[C@@H](O)[C@H](O)[C@H]6O[C@H]6O[C@H](CO)[C@@H](O)[C@H](O)[C@H]6O[C@@H]6O[C@H](CO)[C@@H](O)[C@H](O)[C@H]6O)[C@](C)(CO)C5CC[C@@]4(C)[C@]3(C)CC[C@@]2(C)[C@H](O[C@@H]2OC[C@H](O)[C@H](OC3O[C@H](CO)[C@@H](O)[C@H](O)[C@H]3O)[C@H]2O)[C@@H]1O (some centres undefined),"activity change, negative = cytotoxicity",[7],-1.35% [at 6.55 µM]
same,"activity change, negative = cytotoxicity",[1],2.5% [at 6.55 µM]
same,"activity change, negative = cytotoxicity",[2],-1.3% [at 6.55 µM]
same,"activity change, negative = cytotoxicity",[4],-2.8% [at 6.55 µM]
same,"activity change, negative = cytotoxicity",[5],3.65% [at 6.55 µM]
same,"activity change, negative = cytotoxicity",[6],-3.08% [at 6.55 µM]
C=C[C@@]1(C)CC(=O)C2[C@](C)(O1)[C@@H](OC(C)=O)[C@@H](O)[C@H]1C(C)(C)CCC[C@]21C (some centres undefined),"activity change, negative = cytotoxicity",[7],-0.239% [at 11.6 µM]
same,"activity change, negative = cytotoxicity",[1],7.71% [at 11.6 µM]
same,"activity change, negative = cytotoxicity",[3],5.09% [at 11.6 µM]
same,"activity change, negative = cytotoxicity",[5],0.473% [at 11.6 µM]
same,"activity change, negative = cytotoxicity",[6],4.2% [at 11.6 µM]
COc1cc(N2CCC(N(C)C)CC2)ccc1Nc1ncc(Cl)c(Nc2ccccc2P(C)(C)=O)n1,Potency,[7],10 µM (active)
same,Potency,[2],1.58 µM (active)
same,Potency,[3],8.91 µM (active)
same,Potency,[4],3.55 µM (active)
same,Potency,[5],7.08 µM (active)
same,Potency,[6],10 µM (active)
same,Potency,[8]; HiBiT,3.13 µM (active)
Cc1cc(Nc2ncc(Cl)c(Nc3ccccc3S(=O)(=O)C(C)C)n2)c(OC(C)C)cc1C1CCNCC1,Potency,[7],inactive
same,Potency,[1],inactive
same,Potency,[3],inactive
same,Potency,[5],inactive
same,Potency,[6],inactive
same,Potency,[8]; Viability,27.9 µM (active)
CCN(CC)Cc1cc(Nc2ccnc3cc(Cl)ccc23)ccc1O,"activity, negative = cell killing","[9]; at 20 µM (top of the series), tumour line C",-18.3%
same,Potency,[9]; tumour line A,12.6 µM (active)
same,Potency,[9]; tumour line D,14.1 µM (active)
